This is a sample that favours compounds with a hit; in the whole collection about 12% have one here.
JMJD2A Tudor inh – inhibitors of human JMJD2A Tudor domain. AlphaScreen JMJD2A-Tudor / H3K4me3 peptide binding. Potency, µM (series often up to 114 µM), for the others: at the highest dose activity change, negative = inhibition, actives largely listed as inhibitors. hit rate 4.4% among 390,000. AID 504339; further: potency means the concentration at half of the fitted maximal effect; on the % scale 0 is the no-effect control and ±100 the full control effect; nearly all actives have a fitted effect of over 50% in size
BAZ2B block – blocks human BAZ2B | Q9UIF8 | AlphaScreen BAZ2B-H3K14Ac peptide displacement | AID 504333 | hit rate 4.4% among 360,000 | Potency, µM (highest dose often 114 µM), without a hit: at the highest dose activity change, negative = inhibition, usual class: inhibitors; further: potency means the concentration at half of the fitted maximal effect; on the % scale 0 is the no-effect control and ±100 the full control effect; nearly all actives have a fitted effect of over 60% in size
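AlphaScreen displacement of biotin-H3(5-23)K14Ac peptide (50 nM final) from BAZ2B (50 nM final) in PBS pH 7.4, 0.01% Tween-20; complex preformed 30 min RT, then compounds (top 110 uM) 30 min RT, beads 20 min dark.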
PI5P4K alpha inh – inhibitors of human PI5P4K alpha; PI5P4Kalpha enzyme, ADP-Glo luminescence, 60 min; stronger effect = lower value; max response, %; hit rate 1.2% among 330,000; P48426; active means max response of -50% or lower; inconclusive means between -30% and -50%; inactive means -30% or higher; further: value at the top dose of about 77 µM; on the % scale 0 is the no-effect control and ±100 the full control effect
Target sequence (P48426 whole entry, looked up): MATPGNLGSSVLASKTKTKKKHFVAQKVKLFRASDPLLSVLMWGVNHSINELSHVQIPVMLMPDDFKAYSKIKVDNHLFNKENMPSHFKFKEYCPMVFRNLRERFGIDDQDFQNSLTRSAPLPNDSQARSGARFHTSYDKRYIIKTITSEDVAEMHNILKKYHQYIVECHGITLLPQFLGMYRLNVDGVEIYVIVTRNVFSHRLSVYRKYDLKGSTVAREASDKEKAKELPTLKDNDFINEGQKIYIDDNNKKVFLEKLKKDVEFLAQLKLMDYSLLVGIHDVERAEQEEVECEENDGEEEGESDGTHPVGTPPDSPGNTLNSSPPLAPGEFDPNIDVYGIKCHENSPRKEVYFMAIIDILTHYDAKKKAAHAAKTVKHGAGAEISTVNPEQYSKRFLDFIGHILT
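Controls without substrate or without enzyme flank wells where PI5P4Kalpha converts substrate using 5 microM ATP (final). Incubation lasts 60 minutes at room temperature; ADP formed is read by ADP-Glo luminescence.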
HP1b binding inh – blocks HP1-beta chromodomain binding to methylated histone tails; AlphaScreen HP1-beta / biotin-H3K9me3 peptide binding; hit rate 0.56% among 390,000; AID 540317; Potency, µM (titrated, usually from 114 µM), without a hit: at the top dose activity change, negative = inhibition, most hits filed as inhibitors; further: potency means the concentration at half of the fitted maximal effect; nearly all actives have a fitted effect of over 70% in size
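Compound inhibition of the preformed complex between 50 nM HP1-beta and 50 nM biotinylated H3K9me3 peptide was read by AlphaScreen. Buffer was PBS pH 7.4 with 0.01% Tween-20. Incubations ran 30 min at room temperature, with 10 ug/mL donor/acceptor beads.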
G9a inh – blocks human histone lysine methyltransferase G9a | hit rate 8.8% among 350,000 | Potency, µM (top dose mostly 102 µM), inactives show at the top dose activity, negative = inhibition, hits mostly inhibitors | G9a H3K9 monomethylation, AlphaScreen, 2 h; further: potency means the concentration at half of the fitted maximal effect; on the % scale 0 is the no-effect control and ±100 the full control effect; nearly all actives have a fitted effect of over 75% in size
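Compounds were preincubated with 20 nM G9a for 15 min, after which biotinylated H3K9 peptide (500 nM) and SAM (20 uM) started a 2 h room-temperature reaction. Monomethylated product was quantified by antibody-based AlphaScreen chemiluminescence.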
PLK1 PBD block – blocks phosphopeptide binding to human PLK1 polo-box domain. hit rate 2.8% among 360,000. AID 720504. Potency, µM, for inactives: max response, negative = inhibition, actives largely listed as inhibitors. Plk1 PBD binding of FITC phosphopeptide, fluorescence polarization; further: potency means the concentration at half of the fitted maximal effect; series mostly up to about 57 µM; on the % scale 0 is the no-effect control and ±100 the full control effect; nearly all actives have a fitted effect of over 65% in size
Starred values were filed as active, the others as inactive; ? = inconclusive; . = no result given; [ ] = remark or other dose. Unless noted, the call rests on the fitted dose curve; in most records, active means well fitted curve in the direction sought with a large enough effect; inconclusive means small, poorly fitted or top-dose-only effect, or another doubt; inactive means no such curve, though single readings can be large; an effect the other way counts as inactive or inconclusive.

SMILES | JMJD2A Tudor inh | BAZ2B block | PI5P4K alpha inh | HP1b binding inh | G9a inh | PLK1 PBD block
O=C(O)c1cc2nccc(-c3ccco3)n2n1 | 89µM* | ? | ? | 17% | 50µM* | -24%
Cn1c(=O)c2c(SCC(=O)NCC3CCCO3)nc(-c3cccs3)nc2n(C)c1=O (configuration not stated) | . | -1% | . | . | 50µM* | .
CCC(CC)c1nnc(NC(=O)CCS(=O)(=O)Cc2ccccc2)s1 | -14% | 1% | 4 | 6% | 18µM* | 24µM*
Cc1ccc(C)c(Cn2c(=O)n(-c3ccccc3)c(=O)c3c4c(sc32)CCCC4)c1 | -4% | 1% | . | 41% | -30%[59 µM] | .
CCCCOC(=O)c1ccc(NC(=O)/C(C#N)=C/c2ccc(C)o2)cc1 | -12% | -11% | . | 14% | -33%[59 µM] | .
COc1cc(C2CC(=O)Oc3ccc(O)cc32)cc(OC)c1OC (configuration not stated) | . | . | . | . | 16µM* | .
O=S1(=O)CCN(CCc2ccccc2)CC1 | . | . | -16 | . | . | -7%
C/C(=N\NC(=S)NCC(C)(C)C)c1cc(F)cc(F)c1O | -25% | 7.1µM* | 6 | 9% | -1% | -8%
CN(C)c1ccc(NC(=O)CSc2nnc(-c3ccco3)c(-c3ccco3)n2)cc1 | ? | 25µM* | -15 | ? | 25µM* | -17%
Cc1c(NC(=O)/C(C#N)=C/c2ccc(-c3ccc(Cl)cc3)o2)c(=O)n(-c2ccccc2)n1C | ? | 50µM* | -9 | -16% | 20µM* | 5%
COc1ccc(Cl)cc1NC(=O)CSc1nc(-c2ccccc2)c2ccccc2n1 | -11% | -1% | . | 40% | -12%[59 µM] | .
C=CCN1CC(O)=C(c2ccccc2)C1=N | -5% | -19% | . | 35% | 7%[2.33 µM] | -3%
COc1ccc2[nH]c(=O)c(CN(C(=O)c3cccc(Cl)c3)c3ccccc3OC)cc2c1 | -12% | -10% | . | 15% | 14µM* | .
N#C/C(=C\c1cccc(Cl)c1)C(=O)c1ccccc1 | -19% | -6% | -18 | 12% | 40µM* | 0.84µM*
Cn1c(C(=O)NCc2ccc3c(c2)OCO3)cc2sccc21 | ? | ? | . | -1% | ? | -12%
COc1cc([N+](=O)[O-])ccc1NC(=O)COC(=O)CCS(=O)(=O)c1ccc(C)cc1 | -26% | -3% | -5 | 17% | 10%[12.7 µM] | 1%
COC(=O)c1ccc2nc(NC(=O)CSCC(=O)OCC(=O)c3ccccc3)sc2c1 | ? | -8% | -9 | 30% | 7.9µM* | ?
Cc1cccc(C)c1NC(=O)Cn1nnc(C(=O)NCc2ccc(F)cc2)c1N | -5% | 7%[57.1 µM] | . | 27% | -5%[59 µM] | .
CN(C(=O)c1ccccc1OCc1ccc(F)cc1)c1c(N)n(Cc2ccccc2)c(=O)[nH]c1=O | -8% | -6% | -5 | 13% | -35% | -2%
O=C(CCc1nc2ccccc2c(=O)[nH]1)NCC(=O)Nc1ccc(F)c(F)c1 | -10% | -4% | -12 | 23% | 21%[59 µM] | -8%
CC(=Nc1ccccc1C)C1=C(O)CSC1=O | 1% | -7% | . | 17% | ? | -7%
Oc1c(Cl)cc(Cl)cc1C=Nc1ccccc1N1CCCC1 | . | 45µM* | . | . | 10µM* | .
COc1ccc(N2CCN(c3ncnc4c3cnn4C)CC2)cc1 | -34% | -18% | . | 23% | 14µM* | .
CCC(=O)N1N=C(c2ccc(C)o2)CC1c1ccc(N(C)C)cc1 (configuration not stated) | ? | ? | 1 | -5% | 50µM* | 0%
CC(C)Nc1nc(NC(C)C)nc(C(N)=O)n1 | -34% | 50µM* | . | 1% | 3%[12.7 µM] | -4%
COc1cc(C(=O)COC(=O)c2ccc([N+](=O)[O-])o2)cc(OC)c1OC | 0% | . | 0 | 32% | . | -7%
CCCCNS(=O)(=O)c1cccc(NC(=O)[C@@H]2O[C@H](CO)[C@@H](O)[C@H]2O)c1 | . | . | 3 | . | . | 0%

Source: PubChem
